Compound activity: PubChem, National Center for Advancing Translational Sciences (NCATS)
ELG1 repair inh – inhibitors of ELG1-dependent DNA repair in HEK293T cells | HEK293T ELG1-luciferase reporter, luminescence, 16 h; DNA damage induced by 5-fluorouridine | Potency, µM (top dose mostly 46.1 µM), inactives show at the top dose activity change, negative = inhibition, usual class: inhibitors | actives 2.3% (n = 330,000); further: on the % scale 0 is the no-effect control and ±100 the full control effect; nearly all actives have a fitted effect of over 55% in size
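In this reporter screen, reduction of luminescence relative to DMSO vehicle indicated activity. Compounds and 5-fluorouridine were added together to 2,000 cells per well, incubated for 16 hr at 37 °C, then developed with ONE-Glo.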
FLuc counter – firefly luciferase modulation, counter-screen for miR-21 project; P08659; purified FLuc, Km substrates, luminescence inhibition; Potency, µM (series often up to 57.5 µM), for inactives: at the top dose activity change, negative = inhibition, actives largely listed as inhibitors; actives 6.9% (n = 360,000);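 further: plate controls were vehicle for no effect and reference inhibitor for full effect; nearly all actives have a fitted effect of over 55% in size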
Target sequence (P08659 whole entry, looked up): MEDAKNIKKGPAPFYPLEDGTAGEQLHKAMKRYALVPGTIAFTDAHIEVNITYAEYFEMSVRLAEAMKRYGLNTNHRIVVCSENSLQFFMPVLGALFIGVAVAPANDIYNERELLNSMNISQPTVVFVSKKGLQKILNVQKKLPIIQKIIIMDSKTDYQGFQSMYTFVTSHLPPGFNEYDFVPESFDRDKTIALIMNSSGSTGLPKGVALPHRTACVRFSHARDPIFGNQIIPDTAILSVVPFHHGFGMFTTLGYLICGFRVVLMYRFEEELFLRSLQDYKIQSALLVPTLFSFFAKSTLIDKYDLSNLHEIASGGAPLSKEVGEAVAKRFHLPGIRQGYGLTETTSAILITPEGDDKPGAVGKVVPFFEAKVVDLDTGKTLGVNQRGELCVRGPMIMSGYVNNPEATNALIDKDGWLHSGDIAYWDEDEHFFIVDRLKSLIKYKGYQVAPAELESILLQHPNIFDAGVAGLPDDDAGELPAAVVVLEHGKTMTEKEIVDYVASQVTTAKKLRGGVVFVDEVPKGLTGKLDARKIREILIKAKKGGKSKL
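Purified P. pyralis luciferase, 10 nM final, with Km-level 10 uM D-luciferin and 10 uM ATP in 50 mM Tris acetate pH 7.5, 10 mM Mg acetate, 0.01% Tween-20, 0.05% BSA; 6-point qHTS titration about 60 µM downward; luminescence read.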
Rab9 prom act – Rab9 promoter activation. Huh7 Rab9 promoter-luciferase reporter, luminescence, 24 h. Potency, µM (top dose mostly 9.22 µM), for inactives: top-dose activation, negative = inhibition, actives largely listed as activators. actives 2.8% (n = 320,000); further: % of control where 0% means no effect; nearly all actives have a fitted effect of over 60% in size
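Rab9 promoter-driven luciferase in stably transfected Huh7 cells; 1500 cells/well rested 2 h, exposed to compound in DMSO for 24 h at 37 °C, 5% CO2. Luminescence read 10 min after adding luciferase reagent at ambient temperature.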
ELG1 genotox – inducers of genotoxicity in HEK293T ELG1-luciferase cells; HEK293T ELG1-luciferase reporter, luminescence, 16 h; Potency, µM (titrated, usually from 46 µM), for inactives: at the top dose activity change, positive = activation, most hits filed as activators; actives 1.3% (n = 330,000); AID 504466; further: % of control where 0% means no effect; nearly all actives have a fitted effect of over 60% in size
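Quantitative HTS format in 1536-well plates. HEK293T ELG1-luciferase reporter cells receive test compound and are incubated 16 hr at 37 °C, 5% CO2; ONE-Glo added, 30 min room temperature, then luminescence read.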
SMN2 splice up – increases expression of the SMN2 splice variant. Potency, µM (doses to about 46.1 µM), for inactives: at the highest dose activity change, positive = activation, most hits filed as activators. AID 1458. HEK293 SMN2-luciferase splicing reporter, luminescence, 30-36 h. actives 2.8% (n = 210,000); further: % of control where 0% means no effect; nearly all actives have a fitted effect of over 55% in size
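HEK293 cells carry an SMN2 minigene-luciferase reporter in which exon 7 inclusion puts luciferase in frame. Cells were seeded at 2000 cells/well, attached for 10-12 hours, then exposed to compounds for 30-36 hours at 37C before ONE-Glo luminescence.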
NPC1 promoter act – activates the NPC1 promoter | Huh7 NPC1 promoter luciferase reporter, 24 h | Potency, µM (top dose mostly 9.22 µM), inactives show top-dose activation, usual class: activators | actives 2.4% (n = 320,000); further: % of control where 0% means no effect; nearly all actives have a fitted effect of over 60% in size
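Luminescence read-out of NPC1 promoter-driven luciferase in stably transfected Huh7 cells; compounds delivered in DMSO and left 24 h at 37C, 5% CO2, qHTS titration format.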
Starred values were filed as active, the others as inactive; ? = inconclusive; . = no result given; [ ] = remark or other dose. An excerpt weighted towards active compounds, which were near 9.4% of everything screened. The call rests on the fitted dose curve; in most records, active means well fitted curve in the direction sought with a large enough effect; inconclusive means small, poorly fitted or top-dose-only effect, or another doubt; inactive means no such curve, though single readings can be large; an effect the other way counts as inactive or inconclusive. Potency means the concentration at half of the fitted maximal effect.

SMILES | ELG1 repair inh | FLuc counter | Rab9 prom act | ELG1 genotox | SMN2 splice up | NPC1 promoter act
O=c1cccc2n1Cc1cc3ccccc3nc1-2 | ? | 19µM* | 2.82µM* | 20.6µM* | 12.6µM* | 3.16µM*
COc1ccccc1NC(=O)Nc1nnc(C(C)C)s1 | ? | 16.9µM* | ? | ? | 22.4µM* | ?
COc1ccc(NC(=O)/C=C/c2ccc3c(c2)OCO3)cc1 | ? | 2.69µM* | 3.16µM* | ? | 17.8µM* | ?
Nc1c(-c2ccccc2)cnn1-c1ccccc1 | ? | 10.7µM* | 3.55µM* | ? | . | 3.16µM*
NS(=O)(=O)c1cccc(NC(=O)Nc2ccc(Cl)cc2)c1 | ? | 7.57µM* | 17.8% | 6.4% | . | 29.7%
CCNC(=O)CC1C(=O)N(c2ccc(C)cc2)C(=O)N1Cc1ccc(C)cc1 (centres undefined) | . | -2.0% | . | . | -4.1% | .
Cc1ccc(-c2nn(C)c(=O)c3ccccc23)cc1S(=O)(=O)N1CCOCC1 | ? | 0.3% | -0.5% | ? | ? | -4.0%
Clc1ncccc1-c1nc2ccccc2s1 | ? | 15.1µM* | -2.4% | ? | . | 26.3%
O=C(CSc1nnc(-c2ccco2)o1)c1ccc[nH]1 | ? | ? | 2.24µM* | ? | 17.8µM* | ?
Cc1ccc(/C=N/Nc2cccc3cccnc23)c(O)c1 | ? | 1.51µM* | ? | ? | . | 3.98µM*
O=C(c1ccc(S(=O)(=O)N2CCCCCC2)cc1)N1CCN(Cc2ccccc2)CC1 | ? | . | 3.6% | -4.4% | . | -0.6%
Cc1ccc(S(=O)(=O)N2CCC(C(=O)Nc3ccc(C)c(Cl)c3)CC2)cc1 | . | -8.3% | . | . | -11.6% | .
CN(C)S(=O)(=O)N1CCC(Oc2cccc(C(=O)NCCC3=CCCCC3)c2)CC1 | 13µM* | ? | -13.7% | -30.8% | . | -19.1%
CN1CCN(c2ccc(-c3ccnn3C(=O)Nc3ccccc3)cc2)CC1 | ? | 16.9µM* | 3.55µM* | ? | 10µM* | ?
COc1ccc(CCNC(=O)c2ccc3c(c2)CCN3S(=O)(=O)c2ccc(C)cc2)cc1 | . | -6.2% | . | . | -12.1% | .
Cc1ccc(Cl)cc1-n1ncc2c(Nc3ccc4c(c3)OCCO4)ncnc21 | . | 10.7µM* | . | . | . | .
C=CCN1c2ccccc2[C@]23C[C@@H](C(=O)OC)N(S(=O)(=O)c4ccc5c(c4)OCCN5C)C2=NC(C(=O)OC)=C(C(=O)OC)[C@H]13 | . | . | . | . | 12.2%[9.22 µM] | .
C/C(=N\Nc1ccccn1)c1ccc(N2CCOCC2)cc1 | ? | 13.5µM* | 2.24µM* | ? | 14.1µM* | ?
O=[N+]([O-])c1cnc2nc(-c3ccncc3)nn2c1O | 7.5% | 21.3µM* | 1.3% | -0.8% | -6.1% | 0.2%
COc1cccc(C(=O)NCc2ccc(-c3nc4ccccc4s3)cc2)c1 | ? | 2.69µM* | ? | 20.6µM* | ? | 10.0%
O=C(Cn1ncc(Cl)c(Cl)c1=O)Nc1ccc2c(c1)OCO2 | 6.51µM* | -0.9% | -43.5% | -6.0% | . | -43.5%
O=C(Cc1ccccc1[N+](=O)[O-])NNC(=O)Nc1ccc2c(c1)OCO2 | 0.3% | 0.4% | -1.4% | 0.6% | . | 0.2%
O=c1[nH]c(=O)n([C@H]2C[C@@H](O)[C@@H](CO)O2)cc1C=CBr | . | . | 0.4%[46.1 µM] | . | . | 3.5%[46.1 µM]
CC(C)/C=N/NC(=O)c1cccc(N2CCCC2=O)c1 | ? | -0.3% | -5.5% | 6.8% | 5.5% | -6.8%
COc1cccc(/C=N/NC(=O)c2cccc(N3CCCC3=O)c2)c1 | ? | 9.53µM* | ? | 4.11µM* | . | ?
SMILES | ELG1 repair inh | FLuc counter | Rab9 prom act | ELG1 genotox | SMN2 splice up | NPC1 promoter act
CCc1ccc(NC(=O)C(=O)NCC(c2ccc3c(c2)OCO3)N2CCOCC2)cc1 (centres undefined) | . | -1.2% | . | . | . | .
Cc1ccc(-n2nnc(-c3cccnc3Cl)n2)cc1 | ? | 0.757µM* | 0.794µM* | 5.8µM* | . | 0.794µM*
Cc1ccc(Cl)cc1N1CCN(C(=O)Cn2cnc3sc(C)c(S(=O)(=O)N4CCC(C)CC4)c3c2=O)CC1 | . | -2.7% | . | . | 4.6% | .
CCOC(=O)c1c(C)[nH]c(C2=NNC(=NC3CC3)SC2)c1C | ? | 0.601µM* | ? | 0.58µM* | -79.1% | ?
Cc1cc(C)cc(NC(=O)c2ccc(Cn3nc(C)c(Cl)c3C)o2)c1 | 20.6µM* | -8.1% | -2.4% | -7.0% | -27.1% | -3.8%
Cc1ccc(/C=N/NC(=O)c2cccc3ccccc23)o1 | -18.3% | -1.2% | 8.1% | 0.6% | . | -1.2%
O=C(N/N=C/c1cccc(O)c1)c1cc(-c2ccccc2)nc2ccccc12 | ? | 10.7µM* | 0.1% | -3.7% | . | -0.3%
C(=N\Nc1ccccc1)/c1ccc(N2CCOCC2)cc1 | ? | 7.57µM* | 2.82µM* | ? | 17.8µM* | 3.16µM*
COc1ccc(C(=O)Nc2nnc(SCC(=O)NCc3ccco3)s2)c(OC)c1 | ? | 0.675µM* | 0.316µM* | 0.517µM* | . | 0.282µM*
Cc1csc(NC(=O)Cc2ccc(F)cc2)n1 | ? | ? | 3.55µM* | ? | . | ?
O=C(c1noc2c1CCCC2)N1CCN(c2ccccc2)CC1 | 10.3% | -2.0% | 1.5% | 14.7% | 12.4% | 10.4%
CCN(Cc1ccccc1)C(=O)c1cc(-c2ccc(OC)c(OC)c2)nc2ccccc12 | 3.6% | -3.5% | -3.3% | 9.0% | . | -3.1%
O=C1c2nc3cc(-c4ccccc4)[nH]n3c(=O)c2CN1Cc1ccccc1 | 0.0% | -9.1% | -3.3% | 0.2% | . | -1.6%
CC(/C=N/NC(=O)c1cc(-c2ccncc2)nc2ccccc12)=C\c1ccco1 | ? | -14.9% | -9.3% | 1.8% | -18.0% | -7.0%
O=C(NC1CCCCC1)c1n[nH]c2c1CC(c1ccccc1)CC2 (centres undefined) | ? | 3.01µM* | 1.78µM* | ? | . | 2.24µM*
CC(=O)Oc1ccc(N(C(C)=O)S(=O)(=O)c2cccs2)c2ccccc12 | 14.6µM* | 3.7% | 0.9% | -20.1% | -84.3% | -4.0%
Cc1cc(=O)oc2cc(OC(=O)c3ccccc3)ccc12 | -17.0% | 5.36µM* | 0.8% | -6.7% | 7.6% | -0.5%
COc1ccc(-c2sc3ccc(OC)cc3c2C#Cc2cncn2C)cc1 | 5.8µM* | . | . | -1.6% | . | .
CC1CN(S(=O)(=O)c2cccc(C(=O)N(Cc3nnc(-c4ccccc4Cl)o3)C3CC3)c2)CC(C)O1 (centres undefined) | 5.8µM* | ? | -0.3% | -2.4% | . | 2.3%
Nc1c(C(=O)c2ccc(Cl)cc2)sc2nsc(SCCN3CCOCC3)c12 | 0.0% | -9.9% | -4.2% | -7.3% | . | 11.2%
COCCOC(=O)C1=C(C)NC(C)=C(C(=O)OC(C)C)C1c1cccc([N+](=O)[O-])c1 (centres undefined) | 11.6µM* | 6.5% | -6.0%[46.1 µM] | -2.2% | -22.4% | -9.7%[46.1 µM]
